Compound activity (PubChem)
Only some compounds are listed: those with a hit (about 11% of all), similar ones and a draw of the others.
OTUD3 inh = inhibitors of human OTUD3 deubiquitinase; AID 1645858; actives 0.7% (n = 47,000); inhibition, % at 25 µM; purified OTUD3, Ub-rhodamine fluorescence, 2 h
USP17 inh = human USP17-like deubiquitinase inhibition. A8MUK1. purified USP17, Ub-rhodamine cleavage fluorescence, 3 h. inhibition, % at 50 µM. actives 6.5% (n = 47,000). AID 1645855
Target sequence (A8MUK1 whole entry, looked up): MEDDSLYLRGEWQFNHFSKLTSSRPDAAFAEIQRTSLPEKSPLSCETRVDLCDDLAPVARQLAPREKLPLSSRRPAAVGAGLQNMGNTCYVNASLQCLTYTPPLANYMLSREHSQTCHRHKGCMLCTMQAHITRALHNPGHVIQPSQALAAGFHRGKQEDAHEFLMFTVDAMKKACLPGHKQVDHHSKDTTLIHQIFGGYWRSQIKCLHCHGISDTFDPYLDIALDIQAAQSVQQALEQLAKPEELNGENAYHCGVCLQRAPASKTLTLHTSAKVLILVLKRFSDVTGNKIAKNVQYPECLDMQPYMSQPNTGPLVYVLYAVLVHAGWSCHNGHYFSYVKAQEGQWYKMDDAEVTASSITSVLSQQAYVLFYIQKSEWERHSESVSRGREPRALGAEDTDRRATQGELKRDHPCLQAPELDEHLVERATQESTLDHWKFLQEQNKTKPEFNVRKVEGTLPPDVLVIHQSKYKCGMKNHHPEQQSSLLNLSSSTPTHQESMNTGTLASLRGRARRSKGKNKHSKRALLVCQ
USP30 block = human USP30 deubiquitinase inhibition | Q70CQ3 | purified USP30, Ub-rhodamine cleavage fluorescence | inhibition, % at 25 µM | actives 5.3% (n = 47,000) | AID 1645860
USP28 block = blocks human USP28 ubiquitin-rhodamine cleavage; Q96RU2; purified USP28, Ub-rhodamine cleavage fluorescence, 30 min; inhibition, % at 25 µM; actives 3% (n = 47,000); AID 1645857
* hit, by the source's call; i = inactive; / = no result given. Cut-off read from the data, not from the text of the source: active = inhibition above about 30%; inactive = the rest.

SMILES	OTUD3 inh	USP17 inh	USP30 block	USP28 block
COc1ccc(C(C)=O)cc1COC(=O)c1oc2ccc(Br)cc2c1C	-9	21	-58	0
COc1ccc(-c2ocnc2C(=O)Nc2cccc(Cl)c2C)cc1OC	-6	28	58*	0
O=C(O)CC1(CC(=O)NCc2cccc(Cl)c2)CCCCC1	-3	4	-6	-15
O=C(c1ccccc1)C1CCN(S(=O)(=O)c2ccc(Cl)cc2)CC1	7	12	31*	14
CC(Nc1ccc(Oc2ccccc2)cc1)C(=O)Nc1cccc(C#N)c1 (configuration not stated)	8	37*	/	/
CCCc1c(C(=O)O)c(O[C@H]2O[C@H](C)[C@@H](OC)[C@H](OC)[C@@H]2OC)cc2cc3c(c(O)c12)C(=O)c1c(O)cc(O[C@@H]2O[C@@H](C)[C@H](O[C@H]4O[C@H](C)[C@@H](OC)[C@H](OC)[C@@H]4O)[C@@H](OC)[C@H]2O)cc1C3=O	-31	55*	-316	-84
Cc1nc(-c2ccccc2)n(Cc2ccc(F)cc2)c(=O)c1CCO	-6	/	-7	33*
CCn1ccc2c(cc(C(=O)Nc3cccc(F)c3)n2C)c1=O	-4	39*	12	43*
O=C(O)c1ccc(Cn2cnc3ccccc3c2=O)o1	9	-12	-16	6
O=C(CN1C(=O)c2ccccc2C1c1c[nH]c2ccccc12)NCCc1ccccc1 (configuration not stated)	8	-69	-1	14
Cc1cc(C(=O)N[C@H]2[C@H](O)[C@H](O)C[C@@H]2c2ccccc2)c(C)o1	-2	1	-12	0
COc1ccnc2c1c(=O)n(CC(=O)NCc1ccccc1Cl)c(=O)n2C	-6	13	42*	3
CCN(CC)c1ccc2nnc(CCC(=O)Nc3cccc(C(C)=O)c3)n2n1	-5	19	-38	2
O=C(COC(=O)c1ccccc1O)Nc1ccc2[nH]c(=O)[nH]c2c1	6	21	34*	28
Cn1c(NC(=O)c2ccc(Cl)cc2)c(-c2ccccn2)c(=O)c2ccccc21	13	21	-7	7
Cc1ccc(NC(=O)N2CCC(c3nc(C(=O)N(C)C)c(C)o3)CC2)cc1Cl	-10	-7	-5	-11
Cc1ccc(Nc2nc3c(S(=O)(=O)c4ccccc4)nnn3c3ccccc23)c(C)c1	-18	24	29	-3
Fc1ccc(Cc2nc(-c3ccnc(N4CCCC4)c3)no2)cc1	-3	-9	0	48*
CC1(C)CC(=O)C2(Cc3cc([N+](=O)[O-])ccc3N3CCCC32)C(=O)C1 (configuration not stated)	-11	36*	-22	-8
COc1cccc(-c2nc(-c3cn(Cc4ccc(C)cc4)nn3)no2)c1	2	4	9	8
O[C@]12CCCC[C@H]1C(c1ccc3c(c1)OCO3)N(Cc1ccccc1F)CC2 (some centres not stated)	-18	-18	-23	-9
O=C1C[C@@H](O)[C@H](O)[C@@]23O[C@@]12C1(Oc2cccc4cccc(c24)O1)[C@@H]1O[C@@H]1[C@@H]3O	33*	81*	4	46*
O=C(Nc1ccccc1)c1ccc(-c2nc(-c3ccc(Cl)cc3)cs2)cc1	-3	-1	-9	-4
C[C@]12CN(C(=O)c3ccccc3)C[C@H]1NC(=O)c1ccccc1C2=O	2	18	/	/
COc1ccccc1NC(=O)c1nnn(Cc2nc(-c3ccc(C)cc3)oc2C)c1N	-15	4	-22	-2
SMILES	OTUD3 inh	USP17 inh	USP30 block	USP28 block
COc1ccc2cc3c(nc2c1)OC(=O)N(Cc1ccc(F)cc1)C3	2	20	15	-1
Cc1cccc(NC(=O)c2ccc(N3C(=O)C(C)CS3(=O)=O)cc2)c1C (configuration not stated)	3	34*	/	/
COc1ccc(-c2noc([C@@H]3C[C@H](NC(=O)Nc4ccc(C)cc4)CN3C)n2)cc1	10	4	42*	9
COc1ccc(OC)c(NC(=O)c2cc3c(CO)cnc(C)c3oc2=O)c1	1	33*	44*	13
C[C@]12C(=O)N(c3ccccc3C(=O)NC3CCCC3)C(=O)N1CCc1c2[nH]c2ccccc12	9	13	26	0
Fc1cccc(Cn2cc(-c3noc(-c4cccnc4)n3)nn2)c1	-2	63*	-5	-3
FC(F)(F)c1cccc(Nc2nc(-c3ccccn3)nc3ccccc23)c1	-4	74*	52*	88*
O=S(=O)(C1CC1)N1CCOC2(CCCN(c3ncc(F)cn3)C2)C1 (configuration not stated)	13	16	35*	15
Cc1cccc(CNC(=O)c2noc(C)c2CN2CCOCC2)c1	-1	1	9	-7
